The whole screen tested about 5,500 compounds, of which about 2,000 (36%) were called active. Inconclusive results (about 18%) are left out. No stated cut-off is given here; in the data, active means normalized growth mostly below about 0.91 (no sharp cut-off); inconclusive means no clear call, values can overlap the other calls; inactive means mostly above about 0.92. Some of the results follow.
Experiment: chemical genetic growth profiling, strain panel (AID 1159580);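 further: tested at 20 µM; growth read once vehicle control cultures reached saturation at 30 °C; 1 = growth at the plate median or of vehicle wells; lower values mean less growth of the strain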
Conditions: growth OD

Measured: normalized growth

Cn1c(=O)[nH]c(=O)c2[nH]cnc21
inactive: S. cerevisiae deletion strains, locus YJR075W, strain HOC1, active compounds read low 0.995 | S. cerevisiae deletion strains, locus YKL009W, strain mrt4, active compounds read low 0.998 | S. cerevisiae deletion strains, locus YKL068W, active compounds read low 0.97 | S. cerevisiae deletion strains, locus YKL085W, strain MDH1 (second series), active compounds read low 0.976 | S. cerevisiae deletion strains, locus YKL085W, strain MDH1, active compounds read low 0.976 | S. cerevisiae deletion strains, locus YKL160W, strain elf1, active compounds read low 1 | S. cerevisiae deletion strains, locus YKL190W, strain CNB1, active compounds read low 0.995 | S. cerevisiae deletion strains, locus YKR001C, strain vps1, active compounds read low 0.987 | S. cerevisiae deletion strains, locus YKR026C, strain gcn3, active compounds read low 0.984 | S. cerevisiae deletion strains, locus YKR091W, strain srl3, active compounds read low 0.992 | S. cerevisiae deletion strains, locus YLL001W, strain dnm1, active compounds read low 1.01 | S. cerevisiae deletion strains, locus YLL026W, active compounds read low 1 | S. cerevisiae deletion strains, locus YLL041C, strain sdh2, active compounds read low 1 | S. cerevisiae deletion strains, locus YLR027C, strain aat2, active compounds read low 0.974 | S. cerevisiae deletion strains, locus YLR039C, strain RIC1, active compounds read low 0.974 | S. cerevisiae deletion strains, locus YLR058C, strain SHM2, active compounds read low 0.988 | S. cerevisiae deletion strains, locus YLR102C, strain apc9, active compounds read low 0.972 | S. cerevisiae deletion strains, locus YLR113W, strain HOG1, active compounds read low 0.998 | S. cerevisiae deletion strains, locus YLR221C, strain rsa3, active compounds read low 1.01 | S. cerevisiae deletion strains, locus YLR258W, strain gsy2, active compounds read low 0.999 | S. cerevisiae deletion strains, locus YLR262C, strain YPT6 (second series), active compounds read low 0.976 | S. cerevisiae deletion strains, locus YLR262C, strain YPT6, active compounds read low 1.01 | S. cerevisiae deletion strains, locus YLR268W, strain sec22, active compounds read low 0.956 | S. cerevisiae deletion strains, locus YLR320W, strain mms22, active compounds read low 0.987 | S. cerevisiae deletion strains, locus YLR330W, strain CHS5, active compounds read low 0.991 | S. cerevisiae deletion strains, locus YLR342W, strain FKS1 (second series), active compounds read low 1.01 | S. cerevisiae deletion strains, locus YLR342W, strain FKS1, active compounds read low 1.01 | S. cerevisiae deletion strains, locus YLR357W, strain rsc2, active compounds read low 0.971 | S. cerevisiae deletion strains, locus YLR370C, strain arc18, active compounds read low 0.989 | S. cerevisiae deletion strains, locus YLR371W, strain rom2, active compounds read low 0.96 | S. cerevisiae deletion strains, locus YLR384C, strain iki3, active compounds read low 0.983 | S. cerevisiae deletion strains, locus YLR418C, strain cdc73, active compounds read low 0.983 | S. cerevisiae deletion strains, locus YML016C, strain PPZ1, active compounds read low 0.986 | S. cerevisiae deletion strains, locus YML032C, strain rad52, active compounds read low 0.974 | S. cerevisiae deletion strains, locus YML120C, strain ndi1, active compounds read low 0.999 | S. cerevisiae deletion strains, locus YML124C, strain tub3, active compounds read low 0.972 | S. cerevisiae deletion strains, locus YMR058W, strain fet3, active compounds read low 1.01 | S. cerevisiae deletion strains, locus YMR078C, strain ctf18, active compounds read low 0.954 | S. cerevisiae deletion strains, locus YMR125W, strain sto1, active compounds read low 1.01 | S. cerevisiae deletion strains, locus YMR129W, active compounds read low 0.99 | S. cerevisiae deletion strains, locus YMR205C, strain PFK2, active compounds read low 0.998 | S. cerevisiae deletion strains, locus YMR223W, strain ubp8, active compounds read low 0.987 | S. cerevisiae deletion strains, locus YMR231W, strain pep5, active compounds read low 0.992 | S. cerevisiae deletion strains, locus YMR263W, strain SAP30, active compounds read low 0.953 | S. cerevisiae deletion strains, locus YMR307W, strain GAS1, active compounds read low 0.948 | S. cerevisiae deletion strains, locus YNL067W, strain RPL9B, active compounds read low 0.996 | S. cerevisiae deletion strains, locus YNL071W, strain lat1, active compounds read low 0.98 | S. cerevisiae deletion strains, locus YNL128W, strain TEP1, active compounds read low 0.987 | S. cerevisiae deletion strains, locus YNL153C, strain GIM3, active compounds read low 0.993 | S. cerevisiae deletion strains, locus YNL183C, strain NPR1, active compounds read low 0.925 | S. cerevisiae deletion strains, locus YNL209W, strain ssb2, active compounds read low 0.983 | S. cerevisiae deletion strains, locus YNL233W, strain BNI4, active compounds read low 0.981 | S. cerevisiae deletion strains, locus YNL248C, strain rpa49, active compounds read low 0.985 | S. cerevisiae deletion strains, locus YNL250W, strain rad50, active compounds read low 0.956 | S. cerevisiae deletion strains, locus YNL271C, strain bni1, active compounds read low 0.963 | S. cerevisiae deletion strains, locus YNL298W, strain CLA4, active compounds read low 0.972 | S. cerevisiae deletion strains, locus YNL307C, strain MCK1, active compounds read low 0.975 | S. cerevisiae deletion strains, locus YNL322C, strain KRE1 (second series), active compounds read low 0.968 | S. cerevisiae deletion strains, locus YNL322C, strain KRE1, active compounds read low 0.997 | S. cerevisiae deletion strains, locus YNR049C, strain mso1, active compounds read low 1 | S. cerevisiae deletion strains, locus YNR052C, strain pop2, active compounds read low 0.97 | S. cerevisiae deletion strains, locus YOL006C, strain TOP1, active compounds read low 0.965 | S. cerevisiae deletion strains, locus YOL012C, strain htz1 1.01 | S. cerevisiae deletion strains, locus YOL147C, strain pex11, active compounds read low 0.981 | S. cerevisiae deletion strains, locus YOR001W, strain rrp6, active compounds read low 1.01 | S. cerevisiae deletion strains, locus YOR061W, strain CKA2, active compounds read low 0.986 | S. cerevisiae deletion strains, locus YOR069W, strain VPS5, active compounds read low 0.981 | S. cerevisiae deletion strains, locus YOR070C, strain gyp1, active compounds read low 0.998 | S. cerevisiae deletion strains, locus YOR080W, strain dia2, active compounds read low 0.986 | S. cerevisiae deletion strains, locus YOR083W, strain WHI5, active compounds read low 0.933 | S. cerevisiae deletion strains, locus YOR106W, strain vam3, active compounds read low 0.977 | S. cerevisiae deletion strains, locus YOR136W, strain idh2, active compounds read low 0.967 | S. cerevisiae deletion strains, locus YOR144C, strain elg1, active compounds read low 0.958 | S. cerevisiae deletion strains, locus YOR184W, strain ser1, active compounds read low 0.966 | S. cerevisiae deletion strains, locus YOR231W, strain MKK1, active compounds read low 0.978 | S. cerevisiae deletion strains, locus YOR265W, strain rbl2, active compounds read low 0.988 | S. cerevisiae deletion strains, locus YOR270C, strain vph1, active compounds read low 0.981 | S. cerevisiae deletion strains, locus YOR290C, strain snf2, active compounds read low 0.987 | S. cerevisiae deletion strains, locus YOR316C, strain cot1, active compounds read low 0.972 | S. cerevisiae deletion strains, locus YPL051W, strain arl3, active compounds read low 0.988 | S. cerevisiae deletion strains, locus YPL055C, strain LGE1, active compounds read low 1 | S. cerevisiae deletion strains, locus YPL078C, strain atp4, active compounds read low 0.988 | S. cerevisiae deletion strains, locus YPL106C, strain sse1, active compounds read low 0.958 | S. cerevisiae deletion strains, locus YPL240C, strain hsp82, active compounds read low 1.02 | S. cerevisiae deletion strains, locus YPL241C, strain CIN2, active compounds read low 0.993 | S. cerevisiae deletion strains, locus YPL256C, strain CLN2, active compounds read low 0.972 | S. cerevisiae deletion strains, locus YPR119W, strain clb2, active compounds read low 0.974 | S. cerevisiae deletion strains, locus YPR141C, strain kar3, active compounds read low 0.952 | S. cerevisiae deletion strains, locus YPR163C, strain tif3, active compounds read low 0.965 | S. cerevisiae deletion strains, locus YPR167C, strain met16, active compounds read low 0.965 | S. cerevisiae deletion strains, strain wtn01, active compounds read low 0.982 | S. cerevisiae strains, strain wild type, active compounds read low 0.993

Source: PubChem BioAssay AID1159580 (chemical genetic matrix, 2015)
